# Screens (PubChem)
# FLuc counter = inhibits or activates purified firefly luciferase, miR-21 counter-screen. P08659. purified FLuc, Km substrates, luminescence inhibition. Potency, µM (highest dose often 57.5 µM), most hits filed as inhibitors. actives 6.9% (n = 360,000); note: nearly all actives have a fitted effect of over 55% in size
# Target sequence (P08659 whole entry, looked up): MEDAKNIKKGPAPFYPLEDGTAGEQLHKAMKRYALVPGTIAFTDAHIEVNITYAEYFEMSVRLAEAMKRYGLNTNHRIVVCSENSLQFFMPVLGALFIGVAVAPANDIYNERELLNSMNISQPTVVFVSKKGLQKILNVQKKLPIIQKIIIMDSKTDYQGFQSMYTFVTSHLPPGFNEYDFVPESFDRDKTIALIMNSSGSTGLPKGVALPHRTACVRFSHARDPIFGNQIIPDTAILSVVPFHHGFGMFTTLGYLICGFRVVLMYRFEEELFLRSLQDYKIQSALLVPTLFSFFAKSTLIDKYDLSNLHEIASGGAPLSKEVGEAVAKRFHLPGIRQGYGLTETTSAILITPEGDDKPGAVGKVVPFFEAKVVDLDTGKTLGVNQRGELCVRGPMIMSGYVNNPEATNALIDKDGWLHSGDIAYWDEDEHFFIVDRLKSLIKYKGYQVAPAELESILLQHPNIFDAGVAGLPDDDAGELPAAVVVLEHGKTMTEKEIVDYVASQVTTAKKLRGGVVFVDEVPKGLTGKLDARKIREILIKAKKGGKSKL
#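 Biochemical qHTS of compounds, final roughly 60 µM downward over six points, against 10 nM purified firefly luciferase using Km concentrations of substrates (10 uM D-luciferin, 10 uM ATP) in Tris acetate pH 7.5 buffer; luminescence output.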
# NPC1 prom act = activators of NPC1 promoter; Huh7 NPC1 promoter luciferase reporter, 24 h; Potency, µM (highest dose often 9.22 µM), hits mostly activators; actives 2.4% (n = 320,000); note: nearly all actives have a fitted effect of over 60% in size
#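 In 1536-well qHTS, Huh7 cells harboring an NPC1 promoter–luciferase construct received compound for 24 h; activation was quantified by luminescence following luciferase reagent addition.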
# ELG1 repair inh = blocks ELG1-dependent DNA repair in HEK293T cells; HEK293T ELG1-luciferase reporter, luminescence, 16 h; DNA damage induced by 5-fluorouridine; Potency, µM (top dose mostly 46.1 µM), actives largely listed as inhibitors; actives 2.3% (n = 330,000); AID 504467; note: nearly all actives have a fitted effect of over 55% in size
#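 5-Fluorouridine DNA damage + compound/DMSO, 2,000 cells/well, 16 h, 37 °C/5% CO2. ONE-Glo, 30 min RT, luminescence. Readout = decrease in reporter signal.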
# Rab9 promoter act = activators of Rab9 promoter; Huh7 Rab9 promoter-luciferase reporter, luminescence, 24 h; Potency, µM (top dose mostly 9.22 µM), hits mostly activators; actives 2.8% (n = 320,000); AID 485297; note: nearly all actives have a fitted effect of over 60% in size
#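 Quantitative HTS format; Huh7 Rab9-luciferase reporter cells (1500/well) receive compound 2 h post-plating, incubate 24 h at 37 °C, then get luciferase reagent for 10 min before luminescence reading.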
# ELG1 genotox = induces genotoxicity in HEK293T cells with luciferase-tagged ELG1 | HEK293T ELG1-luciferase reporter, luminescence, 16 h | Potency, µM (highest dose often 46 µM), most hits filed as activators | actives 1.3% (n = 330,000); note: nearly all actives have a fitted effect of over 60% in size
#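 After overnight (16 hr) compound treatment at 37 °C, ELG1-luciferase HEK293T cells were lysed with ONE-Glo; luminescence quantified 30 min later at room temperature.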
# SMN2 splice enh = SMN2 splice variant enhancement | HEK293 SMN2-luciferase splicing reporter, luminescence, 30-36 h | actives 2.8% (n = 210,000) | Potency, µM (titrated, usually from 46.1 µM), usual class: activators; note: nearly all actives have a fitted effect of over 55% in size
#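 HEK293 cells carry an SMN2 minigene-luciferase reporter in which exon 7 inclusion puts luciferase in frame. Cells were seeded at 2000 cells/well, attached for 10-12 hours, then exposed to compounds for 30-36 hours at 37C before ONE-Glo luminescence.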
# Numbers stand for hits; 0 = inactive; ? = inconclusive; - = no result shown; [ ] = dose if it differs, or a comment. Only some compounds are listed: those with a hit (about 9.4% of all), similar ones and a draw of the others. Calls come from the whole dose curve; as a rule, active = well fitted curve in the direction sought with a large enough effect; inconclusive = small, poorly fitted or top-dose-only effect, or another doubt; inactive = no such curve, though single readings can be large; an effect the other way counts as inactive or inconclusive.
SMILES,FLuc counter,NPC1 prom act,ELG1 repair inh,Rab9 promoter act,ELG1 genotox,SMN2 splice enh
CC(=O)N1N=C(c2c(-c3ccccc3)c3cc(C)ccc3[nH]c2=O)CC1c1ccco1 (stereo not drawn),0,0,23.1µM,0,0,0
O=C(/C=C/c1cn(-c2ccccc2)nc1-c1cccs1)NCCN1CCOCC1,19µM,0,0,0,0,-
Cc1ccc(NC(=S)NC(CO)C(O)c2ccc([N+](=O)[O-])cc2)cc1 (stereo not drawn),0,0,0,0,0,-
CSc1ncccc1C(=O)Nc1nc2ccc(Oc3ccccc3)cc2s1,23.9µM,0,?,0,0,0
CC1(C)CC(=O)c2c(O)cc(OCc3ccc(Br)cc3)cc2O1,3.01µM,2.51µM,?,2.82µM,2.59µM,?
O=S(=O)(Nc1ccc(F)c(C(F)(F)F)c1)c1ccc(N2CCCCS2(=O)=O)cc1,0,-,-,-,-,-
Cc1ccc(C)c(N2CCN(C3(c4ccccc4)C(=O)c4ccccc4C3=O)CC2)c1,0,-,-,-,-,0
CCN(CC(=O)Nc1cc(S(=O)(=O)N2CCOCC2)ccc1Cl)Cc1ccccc1,0,0,18µM,0,0,-
C/C=C\C(=O)Nc1cccc(C2=NOC3(C2)C[C@@H](C(N)=O)N(C(=O)C2(C)CC2)C3)c1 (stereo partly drawn),0,0,0,0,0,-
O=C(Nc1cccc(O)c1)c1noc2c1CCc1ccccc1-2,0.48µM,?,?,?,1.2µM,?
CCN1C(=O)S/C(=C/c2cn(C)c3ccccc23)C1=O,12µM,0,0,0,0,0
Cc1ccc2cccc(OCC(=O)Nc3cccc(S(=O)(=O)N4CCCC4)c3)c2n1,0,0,18µM,0,0,-
Nc1ncnc2c1ncn2[C@H]1O[C@@H](C(=O)OCCO)[C@@H](O)[C@H]1O,-,-,-,-,-,0[9.22 µM]
CCCC(=O)Nc1nc2ccc(NC(=O)c3ccccc3F)cc2s1,0,0,0,0,0,-
CSc1cccc(NS(=O)(=O)c2ccc3[nH]cc(C(=O)N4CCCC4)c(=O)c3c2)c1,?,-,-,-,-,0
COc1ccc(CN(C(=O)Cc2c[nH]c3ccccc23)C(C(=O)NC2CCCCC2)c2ccc(C)o2)cc1 (stereo not drawn),0,0,21µM,0,0,0
COc1ccc2c(c1)c1c(c(=O)n(-c3ccccc3)c(=O)n1CC(=O)Nc1ccc(F)cc1)n2C,0,-,-,-,-,-
COc1ccc(-n2c(C)nc3cc(C(=O)NC4CCCC4)ccc32)cc1,0,-,-,-,-,-
COc1ccc(/C=C2/SC(=S)N(CCCC(=O)N3CCN(C)CC3)C2=O)cc1,21.3µM,0,?,0,0,-
CCc1ccc(-c2ccc(C(=O)Oc3ccc(Br)cc3)cc2)nc1,0,-,-,-,-,0
CCN=C1NN=C(c2cc(C)n(Cc3ccco3)c2C)CS1,0.21µM,0,?,0,?,0
COc1ccc(C)cc1NC(=O)CNC(c1ccccc1)c1ccc(C)cc1 (stereo not drawn),0,0,6.5µM,0,0,-
Cc1ccc(NC(=O)c2cc(C)on2)cc1,6.7µM,1.4µM,?,1.4µM,?,-
COc1ccc(-c2nn(C)c3sc(C(=O)Nc4cc(OC)c(OC)c(OC)c4)cc23)cc1OC,8.5µM,-,-,-,-,?
Cc1nc(-c2ccc(C)c(N3CCN(C(=O)Nc4cccc(Cl)c4C)CC3)c2)no1,0,-,-,-,-,-
SMILES,FLuc counter,NPC1 prom act,ELG1 repair inh,Rab9 promoter act,ELG1 genotox,SMN2 splice enh
C=C1C[C@]23CC[C@H]4C(CO)(CO)C[C@@H](O)C[C@@]4(C)[C@@H]2CC[C@H]1C3,-,-,-,-,-,0
Cc1ccc(NC(=O)c2cc(-c3ccccc3)nn2-c2ccccc2)cc1,0,0,?,0,0,0
COC(=O)c1ccc(C(=O)OC)c(NC(=O)COC(=O)C23CC4CC(CC(O)(C4)C2)C3)c1,0,0,?,0,0,-
Cn1c(CN2CCCCC2)nc2cc(NC(=O)c3ccc(F)cc3)ccc21,?,0,?,0,0,0
Cc1sc(N/N=C/c2ccco2)nc1-c1ccccc1,9.5µM,0,?,0,?,0
COc1ccccc1/C=N\Nc1ccccc1[N+](=O)[O-],1.9µM,?,?,2µM,9.2µM,-
COc1ccc(NC(=O)c2ccc(-c3nc(CSc4ccc(C)cc4)c(C)o3)cc2)cc1Cl,0,-,-,-,-,-
NS(=O)(=O)c1cccc(NC(=O)c2cc3ccccc3o2)c1,2.13µM,?,?,?,0,-
CCOC(=O)c1ccccc1NC(=O)c1nn(C)c2c1COc1ccccc1-2,0,-,-,-,-,-
COc1ccc(N/C(C)=C/C(=O)c2ccccc2)cc1,3µM,?,?,2.8µM,?,13µM
O=C(Nc1ccc(Cl)cc1Cl)c1cc(S(=O)(=O)N2CCC3(CC2)OCCO3)ccc1F,0,-,-,-,-,-
OC(CNCC(c1ccc(Cl)cc1Cl)c1c[nH]c2ccccc12)c1ccccc1 (stereo not drawn),0,0,?,0,0,0
CCn1c(SCC(N)=O)nnc1-c1cc2c(C)nn(-c3ccccc3)c2s1,15µM,0,?,0,0,0
CCN1CCN(c2cc3c(cc2F)c(=O)c(S(=O)(=O)c2ccc(OC)cc2)cn3CC)CC1,0,-,-,-,-,-
COc1cccc(N=Nc2ccc3ccccc3c2O)c1,0.34µM,?,?,4µM,?,-
COc1ccc(C(=O)NC(C(=O)NCC2CCCO2)C(C)C)cc1 (stereo not drawn),0,0,0,0,0,0
CCOC(=O)c1sc2nc(CC(=O)OC)nc(NCc3ccc(Cl)cc3)c2c1C,0,0,5.8µM,0,0,0
O=C(Nc1cccnc1)c1ccc(Oc2ccccc2)cc1,3.4µM,?,?,?,4.1µM,0
CC(C)(C)c1ccc(C(=O)NCCOc2ccccc2)cc1,0.34µM,0.32µM,?,?,0.73µM,-
Cc1c(OC(C)C(=O)NCC(O)c2ccccc2)ccc2c3c(c(=O)oc12)CCCC3 (stereo not drawn),0,0,15µM,0,0,-
COc1ccccc1C(=O)COC(=O)c1cc(=O)[nH]c2ccccc12,0,0,?,0,?,-
O=C(Nc1cccc(-c2cn3c(n2)SCC3)c1)c1ccc2ccccc2n1,3µM,0.28µM,?,0.4µM,?,13µM
CC(=O)Nc1nnc(SCc2cc(=O)c3cccc(C)c3[nH]2)s1,0,-,-,-,-,-
COc1ccc(C(=O)NCc2ccc3c(c2)CCN3C(C)=O)c(OC)c1,0,-,-,-,-,-
CC(C)C(=O)N1CCN(c2ccc(NC(=O)c3cccs3)cc2Cl)CC1,?,0,11.6µM,0,0,-
NC(=O)C1CCN(c2nc(-c3cccc(Cl)c3)cs2)CC1,?,0,?,?,0,-
CC(=O)Nc1ccc(-c2cc(-c3ccc(NC(C)=O)cc3)nc(-c3ccccc3)n2)cc1,0,0,0,0,0,0
CCN(CC(=O)Nc1sc2c(c1C#N)CCC(C)C2)CC(=O)NC1CCS(=O)(=O)C1 (stereo not drawn),?,0,18.3µM,0,0,0
Clc1ccc(Nc2ccc(-n3ccnc3)nn2)cc1Cl,27µM,0,0,0,0,0
Cc1noc(NS(=O)(=O)c2ccc(N/C=C/C(=O)c3cccnc3)cc2)c1C,?,0,0,0,0,0
